Results published in PubChem BioAssay AID463173 (ICCB-Longwood Screening Facility, Harvard Medical School, 2010).
Screen size: about 52,000 compounds; about 4,300 (8.3%) were called active. Cut-off read from the data, not from the text of the source: active = survival mostly below about 52% (no sharp cut-off); inactive = mostly above about 56%. For the sample, actives were picked, then their nearest neighbours and some compounds at random.

Tested on: DeltatarO mutant
Test: growth inhibition of S. aureus wild type versus tarO mutant, primary screen, teichoic acid synthesis inhibitors, RN4220, OD600 (AID 463173)
Conditions: OD600, 18 h, active compounds read low, screened at 18.75 µg/mL (by protocol)

SMILES | survival
CC(=O)c1cc(-c2ccc(F)cc2)n(CCC(=O)NCc2ccc(C)cc2)c1C | 73% (inactive)
CCc1ccccc1NC(=O)CN1C(=O)C2CCCN2c2ccc(S(=O)(=O)N(CC)CC)cc21 (configuration not stated) | 72% (inactive)
CCOc1ccc(S(=O)(=O)N(CC(=O)N2CCCCC2)c2ccccc2)cc1 | 60% (inactive)
Cc1ccc(CCNC(=O)C2CC(=O)N(CCc3ccc(C)cc3)C2)cc1 (configuration not stated) | 101% (inactive)
O=C1CN(C(=O)c2ccc(S(=O)(=O)N3CCCCC3)cc2)C(c2ccc(F)cc2)c2cc(Cl)ccc2N1 (configuration not stated) | 62% (inactive)
O=C(NCc1ccccc1)C1CCN(c2ncnc3c2nc2n3CCCCC2)CC1 | 84% (inactive)
O=C(Nc1sc2c(c1C(=O)NCC1CCCO1)CCC2)c1cc(=O)c2cc(Cl)ccc2o1 (configuration not stated) | 43% (active)
Cc1ccc(Cl)cc1NC(=O)C1CCN(C(=O)c2cnn(-c3ccccc3)c2-n2cccc2)CC1 | 71% (inactive)
Cc1nn2c(C)c(C(=O)NCC(C)c3ccccc3)cnc2c1-c1ccccc1 (configuration not stated) | 101% (inactive)
Cc1cccc(C(=O)NC(c2n[nH]c(=S)n2C)C(C)C)c1 (configuration not stated) | 111% (inactive)
CCOC(=O)c1cc(-c2ccccc2)n(-c2cccc(C(=O)Nc3ccc(OCC)cc3)c2)c1C | 37% (active)
CCOc1cc(C(=O)Nc2ccc(-c3nnc4n3CCCCC4)cc2)cc(OCC)c1OCC | 69% (inactive)
Cc1cc(N2CCN(c3cc(Cl)ccc3C)CC2)n2nc(-c3ccccc3)nc2n1 | 77% (inactive)
Cc1ccc(Cn2c(CNC(=O)c3cccc(C)c3)nc3ccccc32)cc1 | 96% (inactive)
Cc1cccc(Cc2c(C)nc3c(-c4ccccc4)c(C)[nH]n3c2=O)c1 | 16% (active)
COCCCNC(=O)c1c(NC(=O)c2nc(S(C)(=O)=O)ncc2Cl)sc2c1CCCC2 | 53% (inactive)
CCC(Cn1nnc2ccccc2c1=O)NC(=O)Nc1ccccc1Cl (configuration not stated) | 85% (inactive)
CCc1ccc(C(=O)Nc2cccc(-c3nc4cc(C(C)C)ccc4o3)c2)cc1 | 41% (active)
CCCCCNC(=O)c1ccc2c(c1)ncn2-c1cccc(C)c1 | 0% (active)
O=C(Nc1ccc2oc(-c3ccc4ccccc4c3)nc2c1)c1cc(Cl)ccc1Cl | 86% (inactive)
O=C(CN1C(=O)C2CCCCN2c2ccc(C(=O)N3CCCC3)cc21)NCc1ccccc1F (configuration not stated) | 99% (inactive)
CCS(=O)(=O)N1CCc2cc(C(=O)NCc3ccccc3Cl)ccc21 | 89% (inactive)
COc1ccc(OC)c(NS(=O)(=O)c2ccc(-n3cccn3)cc2)c1 | 95% (inactive)
Cc1cccc(NC(=O)CSc2nnc3[nH]c(=O)cc(-c4ccccc4)n23)c1C | 116% (inactive)
COc1ccc(Br)cc1CNC(=O)c1ccc2c(c1)nc1n2CCC(C)C1 (configuration not stated) | 75% (inactive)
COc1ccc(OC(C)C(=O)NCc2nc(-c3cccc(C)c3)no2)cc1 (configuration not stated) | 61% (inactive)
O=C1c2oc3ccc(F)cc3c(=O)c2C(c2cccc([N+](=O)[O-])c2)N1CCCN1CCOCC1 (configuration not stated) | 84% (inactive)
